A selection: hits, their analogues and other compounds. The true share with any hit is near 0.53%.
BioA inh: inhibitors of Mycobacterium tuberculosis BioA enzyme; purified M. tuberculosis BioA enzyme, plate reader; inhibition, % at 9.99 µM; 0.096% of 360,000 active; in the data active = inhibition above about 40%; inconclusive = no clear call, values can overlap the other calls
Yp Topo-I inh: blocks Yersinia pestis topoisomerase I activity; Y. pestis Topo-I cleavage product accumulation, plate reader; activity, % at 10 µM; 0.064% of 360,000 active; AID 504884; in the data active = activity above about 50%, passing the limit was not always enough; inconclusive = no clear call, values can overlap the other calls
PrP UTR inh: suppresses PrP 5' UTR mRNA reporter expression | cell-based PrP 5' UTR mRNA reporter, plate reader | 0.35% of 340,000 active | inhibition, % (test concentration not listed) | AID 488862; in the data active = inhibition above about 52%; also: 0 = median of the neutral control wells
TcdB inh: inhibitors of Clostridioides difficile toxin B glycohydrolase | P18177 | TcdB glycohydrolase enzymatic assay, plate reader | inhibition, % at 9.99 µM | 0.24% of 350,000 active; in the data active = inhibition above about 10%
Target sequence (P18177 whole entry, looked up): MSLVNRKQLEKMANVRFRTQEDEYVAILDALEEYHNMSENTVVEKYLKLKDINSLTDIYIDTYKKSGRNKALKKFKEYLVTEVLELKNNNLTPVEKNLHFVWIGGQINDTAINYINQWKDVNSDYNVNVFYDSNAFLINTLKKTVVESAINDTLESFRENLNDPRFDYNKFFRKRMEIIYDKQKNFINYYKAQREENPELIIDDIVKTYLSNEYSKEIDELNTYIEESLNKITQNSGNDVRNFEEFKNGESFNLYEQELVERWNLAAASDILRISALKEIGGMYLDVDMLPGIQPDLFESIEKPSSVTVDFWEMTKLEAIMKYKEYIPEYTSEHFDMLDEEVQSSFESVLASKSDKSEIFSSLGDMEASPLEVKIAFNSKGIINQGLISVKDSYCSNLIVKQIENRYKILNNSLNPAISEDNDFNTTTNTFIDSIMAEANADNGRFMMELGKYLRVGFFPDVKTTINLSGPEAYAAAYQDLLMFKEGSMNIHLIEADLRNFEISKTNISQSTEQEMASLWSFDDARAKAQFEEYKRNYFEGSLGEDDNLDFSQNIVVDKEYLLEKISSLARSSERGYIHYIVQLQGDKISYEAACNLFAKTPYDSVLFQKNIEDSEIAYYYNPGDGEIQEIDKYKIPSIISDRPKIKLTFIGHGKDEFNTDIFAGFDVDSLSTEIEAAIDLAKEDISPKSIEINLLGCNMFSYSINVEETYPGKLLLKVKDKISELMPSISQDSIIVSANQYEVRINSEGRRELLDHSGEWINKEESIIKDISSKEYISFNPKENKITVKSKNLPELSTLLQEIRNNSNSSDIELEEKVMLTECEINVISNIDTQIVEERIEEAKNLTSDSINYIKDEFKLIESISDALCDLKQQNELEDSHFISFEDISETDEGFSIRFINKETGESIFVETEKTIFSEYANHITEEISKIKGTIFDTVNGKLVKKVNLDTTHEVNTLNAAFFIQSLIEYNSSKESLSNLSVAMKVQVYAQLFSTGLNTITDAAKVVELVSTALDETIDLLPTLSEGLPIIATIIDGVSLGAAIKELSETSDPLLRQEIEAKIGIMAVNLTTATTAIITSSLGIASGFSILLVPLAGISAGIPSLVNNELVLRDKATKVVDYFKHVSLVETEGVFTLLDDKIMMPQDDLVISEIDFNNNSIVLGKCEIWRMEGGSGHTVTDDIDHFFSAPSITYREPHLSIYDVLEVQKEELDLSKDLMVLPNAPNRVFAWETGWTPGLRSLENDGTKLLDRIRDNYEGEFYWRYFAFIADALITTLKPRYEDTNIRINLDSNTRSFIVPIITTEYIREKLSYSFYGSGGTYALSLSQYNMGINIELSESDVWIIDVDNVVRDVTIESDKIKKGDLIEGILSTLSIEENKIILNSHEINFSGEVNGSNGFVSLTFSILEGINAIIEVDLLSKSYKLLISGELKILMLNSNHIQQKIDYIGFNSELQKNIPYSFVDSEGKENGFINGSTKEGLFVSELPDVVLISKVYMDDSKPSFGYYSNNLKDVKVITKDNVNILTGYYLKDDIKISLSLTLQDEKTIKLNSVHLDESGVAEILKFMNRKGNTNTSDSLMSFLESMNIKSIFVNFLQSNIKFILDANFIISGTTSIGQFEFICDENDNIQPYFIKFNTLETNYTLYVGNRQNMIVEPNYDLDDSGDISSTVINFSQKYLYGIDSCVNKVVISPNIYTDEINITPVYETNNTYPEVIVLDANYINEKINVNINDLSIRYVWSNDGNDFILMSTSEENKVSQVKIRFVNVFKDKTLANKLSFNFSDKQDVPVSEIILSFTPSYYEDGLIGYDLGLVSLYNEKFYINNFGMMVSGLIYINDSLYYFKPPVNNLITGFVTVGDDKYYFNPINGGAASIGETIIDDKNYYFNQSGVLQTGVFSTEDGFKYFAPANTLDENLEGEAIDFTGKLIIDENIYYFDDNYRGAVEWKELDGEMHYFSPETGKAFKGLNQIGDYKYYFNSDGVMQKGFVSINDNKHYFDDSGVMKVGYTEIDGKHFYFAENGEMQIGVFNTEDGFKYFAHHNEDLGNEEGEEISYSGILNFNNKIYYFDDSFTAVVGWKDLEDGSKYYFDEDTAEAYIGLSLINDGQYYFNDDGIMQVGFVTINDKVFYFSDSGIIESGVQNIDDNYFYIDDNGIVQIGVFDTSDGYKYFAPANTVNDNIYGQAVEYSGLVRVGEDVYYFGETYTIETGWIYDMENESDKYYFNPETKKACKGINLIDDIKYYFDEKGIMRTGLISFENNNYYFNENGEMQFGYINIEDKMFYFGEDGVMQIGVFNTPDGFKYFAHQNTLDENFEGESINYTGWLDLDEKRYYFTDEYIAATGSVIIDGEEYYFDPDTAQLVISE
PrP UTR cherry: prion 5' UTR mRNA inhibition, cherry-pick retest; shares compounds with PrP UTR inh; cell-based prion protein 5' UTR reporter, plate reader; inhibition, % at 2.5 µM; 48% of 1,100 active; AID 504592; in the data active = inhibition above about 54%; inconclusive = no clear call, values can overlap the other calls
Starred values were filed as active, the others as inactive; u = inconclusive; x = not tested or not shown.

SMILES | BioA inh | Yp Topo-I inh | PrP UTR inh | TcdB inh | PrP UTR cherry
CC(C)(C)c1ccc(/C=N/Nc2cccc(C(=O)O)c2)cc1 | x | -6.7 | 60.0* | -3.4 | 53.9*
C[C@H]1CCC/C=C/[C@@H]2C[C@H](O)C[C@H]2[C@@H](O)/C=C/C(=O)O1 | x | -7.6 | 86.4* | -0.6 | 90.8*
COC(=O)c1[nH]c2c(c1C)C(=O)CC(c1cccc(OC)c1)C2 (configuration not stated) | 0.7 | 4.1 | 74.4* | 0.4 | 87.9*
CCCC(=O)Nc1ccc2c(c1)OC[C@@H](C)N(C(=O)c1ccncc1)C[C@@H](C)[C@@H](OC)CN(C)C2=O | 0.0 | x | x | 0.0 | x
COc1ccccc1CN1C[C@H](C)[C@@H](OC)CN(C)C(=O)c2ccc(NC(C)=O)cc2OC[C@@H]1C | 1.1 | x | x | -0.3 | x
C[C@@H]1CN([C@@H](C)CO)C(=O)Cc2cc(NC(=O)Nc3ccc(C(F)(F)F)cc3)ccc2O[C@H]1CN(C)C(=O)Nc1cccc2ccccc12 | -3.2 | x | x | 0.1 | x
C/C=C/c1ccc([C@H]2[C@@H](CO)N(CCC(F)(F)F)C23CN(C(C)=O)C3)cc1 | x | x | x | 1.2 | x
CCOc1ccccc1CNC(=O)CCc1cn(C)c2ccccc12 | 1.8 | 13.9 | -3.1 | 1.1 | x
O=C(C[C@H]1C/C=C\CC[C@H](Cc2ccc(F)cc2)C(=O)O[C@@H](c2ccccc2)CNC1=O)N[C@H](CO)Cc1ccccc1 | -0.8 | 45.6 | -11.6 | 0.7 | x
C[C@H](NC(=O)C[C@@H]1C[C@H]2c3cc(NC(=O)C4CCOCC4)ccc3O[C@H]2[C@@H](CO)O1)c1ccccc1 | -0.2 | x | x | 0.1 | x
CCOc1ccc(NC(=O)c2cc(S(=O)(=O)N3CCOCC3)cn2C)cc1 | -2.1 | -7.5 | 50.7* | -7.5 | 27.6
CCCCCOC(=O)c1[nH]c2c(c1C)C(=O)CC(c1ccco1)C2 (configuration not stated) | -1.2 | 1.8 | 59.2* | x | 79.1*
Cc1cccc2cc(C#N)c(SCC(=O)N3CC(=O)Nc4ccccc43)nc12 | -0.3 | 3.7 | 63.7* | x | 80.6*
O=C(CC1Oc2ccccc2NC1=O)NCCCN1CCN(C2CCCCC2)CC1 (configuration not stated) | -1.9 | -6.1 | 69.9* | 0.8 | -12.2
Cc1cn([C@H]2C[C@H](O)[C@@H](CCC(=O)NCCc3c[nH]c4ccccc34)O2)c(=O)[nH]c1=O | -2.4 | -6.5 | 58.5* | -0.2 | -54.2
CC(C)(O)/C=C/C(=O)[C@](C)(O)C1[C@H](O)C[C@@]2(C)C3CC=C4C(C=C(O[C@@H]5O[C@H](CO)[C@@H](O)[C@H](O)[C@H]5O)C(=O)C4(C)C)[C@]3(C)C(=O)C[C@]12C (some centres not stated) | -0.9 | -9.9 | -11.2 | -6.8 | x
CN(C(=O)c1ccccc1C(=O)OCC(=O)NCc1cccs1)C1CCCCC1 | -0.7 | -3.7 | 54.8* | 1.0 | -15.4
COc1ccccc1S(=O)(=O)N[C@H]1C=C[C@H](CC(=O)NCc2cc(F)cc(F)c2)O[C@H]1CO | 1.7 | x | x | 1.7 | x
C[C@@H]1CN([C@@H](C)CO)C(=O)c2cc(NC(=O)Cc3ccccc3)ccc2O[C@@H]1CN(C)Cc1ccc2c(c1)OCO2 | 1.7 | x | x | 0.6 | x
C[C@H](CO)N1C[C@H](C)[C@@H](CN(C)Cc2ccc3c(c2)OCO3)Oc2ccc(NS(=O)(=O)c3cccs3)cc2CC1=O | 0.8 | x | x | 1.4 | x
Cc1noc(C)c1NC(=O)N[C@@H]1C=C[C@H](CC(=O)Nc2ccccc2)O[C@H]1CO | -2.8 | x | x | 0.9 | x
Nc1ncnc2c1ncn2[C@@H]1O[C@H](CNCc2ccc(OCC(=O)Nc3ccccn3)cc2)[C@@H](O)[C@H]1O | -0.1 | -4.3 | 87.1* | 0.2 | -19.1
O=C(O)Cc1ccc(NC(=O)c2ccc3c(c2)C(=O)N(Cc2ccco2)C3=O)cc1 | -1.5 | 6.1 | -6.6 | 1.5 | x
CCCNC(=O)c1ccc2c(=O)c(O)c(-c3cccc(Br)c3)[nH]c2c1 | -1.5 | -7.4 | 56.0* | 1.1 | u
CN(C(=O)CSc1nc2ccccc2c(=O)n1-c1ccccc1F)C1CCS(=O)(=O)C1 (configuration not stated) | 20.8 | 3.3 | -5.8 | 3.6 | x
SMILES | BioA inh | Yp Topo-I inh | PrP UTR inh | TcdB inh | PrP UTR cherry
O=C(Nc1c(-c2ccccc2)nc2ccccn12)c1cccs1 | x | -3.5 | -15.1 | x | x
COc1cccc(/C=N/NC(=O)CSc2cccc3cccnc23)c1 | 2.5 | 0.0 | -9.1 | 2.8 | x
O=C(CN1CCOCC1)N[C@H]1CC[C@H](CCNS(=O)(=O)c2ccccc2F)O[C@H]1CO | 0.1 | x | x | -0.9 | x
C[C@H]1CCC/C=C/[C@@H]2C[C@H](O)C[C@H]2[C@H](O)[C@H](S(=O)c2ccc(O)cc2)CC(=O)O1 (some centres not stated) | x | -0.7 | 86.0* | 2.4 | 69.3*
O=C(Nc1cccc2ncccc12)c1cccnc1 | 7.6 | -4.3 | 73.5* | x | 0.5
Cn1nnc2cc(C(=O)NC3CCCCC3)ccc21 | 14.4 | 1.1 | 75.3* | x | 82.9*
CN1c2ccc(-c3ccccc3)cc2[C@H]2[C@H](CCN2C(=O)Cc2ccccn2)[C@@H]1CO | 20.8 | x | x | 1.2 | x
CCOc1cc(/C=C2\CN(C)C/C(=C\c3ccc(O)c(OCC)c3)C2=O)ccc1O | 4.7 | -1.9 | -3.2 | -6.1 | x
CN(CCc1ccccn1)C(=O)CCC1CCCN(C(=O)c2cscn2)C1 (configuration not stated) | x | -5.2 | -13.6 | -0.3 | x
O=C(c1ccc(Cl)cc1)N1CCCCC(Sc2nnc(-c3ccc4c(c3)OCO4)o2)C1=O (configuration not stated) | -3.0 | 20.6 | 74.2* | x | 78.4*
COc1ccc(NC(=O)N(C)C[C@H]2Oc3ccc(NC(=O)Nc4ccc5c(c4)OCO5)cc3CC(=O)N([C@@H](C)CO)C[C@@H]2C)cc1 | -2.6 | x | x | x | x
CCCCN=C[C@]12CCC(O)CC1(O)CCC1[C@@H]2CC[C@]2(C)[C@H](C3C=CC(=O)O3)CCC12O (some centres not stated) | -0.5 | -3.3 | 82.5* | 0.9 | 77.5*
CC[C@]12c3[nH]c4cc(CCC(=O)N(C)C)ccc4c3CCN1C(=O)[C@@H](CC(=O)NCCc1ccccn1)C[C@@H]2C(=O)N1CCN(C(=O)c2ccco2)CC1 | -0.6 | 15.8 | -7.7 | 0.2 | x
COc1ccc(C2CC(=O)Oc3cc4c(cc32)OCO4)cc1 (configuration not stated) | 1.8 | 4.9 | 53.5* | 1.2 | -7.0
O=C(NC(=S)Nn1cnnc1)c1ccccc1Cl | x | -2.2 | 78.3* | 1.5 | -6.3
COc1cccc2c1C(=O)c1c(O)c3c(c(O)c1C2=O)CC(O)(C(C)=O)CC3OC1CC(N(C)C)C(O)C(C)O1 (configuration not stated) | x | -37.0 | 87.6* | -24.3 | 90.5*
CC(C)NC(=O)NCC[C@@H]1CC[C@@H](NS(=O)(=O)c2ccccc2)[C@H](CO)O1 | x | x | x | 0.5 | x
Cc1ccc(S(=O)(=O)N2CCCCC2C(=O)NCc2ccco2)cc1 (configuration not stated) | -0.8 | 13.9 | -24.8 | x | x
Cc1ccc(-n2[nH]c(=O)c(-c3ccccn3)c2C)cc1 | x | -8.3 | 71.6* | -0.5 | 68.4*
C/C(=N\NC(=O)c1n[nH]c2c1CCC2)c1cccs1 | -0.7 | -1.0 | 75.9* | -1.7 | 73.0*
CC(C)OC(=O)c1cc(C(=O)c2cc(Br)ccc2O)coc1=N | -1.2 | -0.7 | 63.0* | -1.8 | -15.1
COc1cccc2c1C(=O)c1c(O)c3c(c(O)c1C2=O)C[C@@](O)(C(=O)CO)C[C@@H]3O[C@H]1C[C@H](N)[C@H](O)[C@H](C)O1 | -41.7 | -31.5 | 88.5* | -13.9 | 92.5*
Cc1cc(C)c(S(=O)(=O)N2CCN(C(=O)CCOc3ccccc3C)CC2)c(C)c1 | -0.6 | 17.7 | 88.3* | -0.6 | 0.9
